An excerpt weighted towards active compounds, which were near 3.5% of everything screened.
TEAD-YAP block: TEAD-YAP interaction inhibition | inhibition, % at 9.12 µM | AID 1259422 | HEK-TIYL cells, TEAD-Gal4/YAP UAS-luciferase luminescence | 640,000 tested, 1.4% active; in the data active = inhibition above about 32%;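 note: 0% = median of test compound wells and 100% = reference inhibitor wells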
GPR151 activ: human GPR151 activation; Q8TDV0; PathHunter beta-arrestin GPR151 cells, luminescence; activation, % at 11.2 µM; 650,000 tested, 1% active; AID 1508602; in the data active = activation above about 4.9%;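 note: 0% = median of compound wells and 100% = cells with positive control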
MITF primary: human MITF inhibition, primary screen; 650,000 tested, 0.91% active; O75030; AlphaScreen MITF homodimerization, bead proximity signal; AID 1259374; inhibition, % at 2.6 µM; in the data active = inhibition above about 50%;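 note: 0% = vehicle wells with protein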
FBW7 act: human FBW7 E3 ligase activation, primary screen; normalized activity (activation), % at 26.1 µM; AlphaScreen FBW7–phospho-cyclin E peptide binding, activator screen; AID 1259310; 650,000 tested, 0.13% active; in the data active = normalized activity above about 1.9%;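 note: purified mutant Fbw7 with reduced substrate affinity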
GPR151 conf act: human GPR151 activation, confirmation screen | shares compounds with GPR151 activ | GPR151 PathHunter beta-arrestin cells, luminescence, 90 min; % of EA-reagent control over plate median | activation, % at 11.2 µM | 6,700 tested, under 10 active;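 active = mean percent activation across replicates above the confirmation screen cutoff of 4.91%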
GPR119 counter: GPR119 activation, counter-screen for GPR151 activators. shares compounds with GPR151 activ. 6,700 tested, 0.3% active. activation, % at 11.2 µM. GPR119 PathHunter beta-arrestin cells, luminescence, 90 min; 0 = compound-well median, 100 = enzyme-acceptor control;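 active = mean percent activation in the counterscreen above 29.09%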;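 note: counterscreen on off-target GPR119 to flag nonselective hits from the GPR151 activator screen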
Target sequence (Q8TDV5 whole entry, looked up): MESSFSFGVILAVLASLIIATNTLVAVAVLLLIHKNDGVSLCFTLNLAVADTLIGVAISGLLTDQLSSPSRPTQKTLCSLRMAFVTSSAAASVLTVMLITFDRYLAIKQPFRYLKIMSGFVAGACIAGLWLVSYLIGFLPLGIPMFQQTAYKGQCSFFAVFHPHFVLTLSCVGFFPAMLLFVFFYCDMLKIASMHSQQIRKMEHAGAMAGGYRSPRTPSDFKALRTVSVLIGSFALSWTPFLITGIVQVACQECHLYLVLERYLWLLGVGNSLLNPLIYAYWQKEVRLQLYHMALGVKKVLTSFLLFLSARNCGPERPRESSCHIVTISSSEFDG
* = called active by the depositor; x = no result given; ! = not confirmed by another sample.

SMILES | TEAD-YAP block | GPR151 activ | MITF primary | FBW7 act | GPR151 conf act | GPR119 counter
CCOC(=O)c1cnc2cc(C)nn2c1N | -7 | 9.4* | 7 | 0 | 0 | 3
O=C(NNC(=O)c1ccccc1Br)c1ccc2c(c1)OCO2 | 0 | 0 | 10 | 0 | x | x
CC(C)C[C@H]1C(=O)N2CCN(C(=O)c3cccc(F)c3F)C[C@@H]2C(=O)N1C | 3 | 6.6* | 11 | 1 | 0 | 14
Brc1ccc(C2Nc3c(I)cccc3C3C=CCC32)cc1 (stereo not given) | 11 | -2 | 10 | 0 | x | x
CCCN(CCC)S(=O)(=O)c1ccc(NS(=O)(=O)c2ccc(F)cc2)cc1 | 6 | 6.1* | 3 | 0 | 0 | -14
CCOc1ccccc1NC(=O)c1ccccc1NS(=O)(=O)c1ccccc1 | 2 | 5.9* | -18 | 0 | 2 | 13
Cc1c(Cl)cccc1N1C(N)=C(C#N)C(c2ccc(F)cc2)C2=C1CCCC2=O (stereo not given) | -14 | 2 | 13 | 0 | x | x
CC1=C(C(=O)OCCc2ccccc2)C(c2ccc(C)s2)NC(=O)N1 (stereo not given) | 2 | 5.1* | -7 | 0 | 0 | -13
Cc1sc(NC(=O)/C=C\C(=O)O)nc1-c1ccccc1 | 2 | 6.9* | 3 | 0 | 1 | 20
c1ccc(Oc2ccc(Nc3nc(N4CCOCC4)nc4c3ncn4-c3ccsc3)cc2)cc1 | -6 | 0 | 6 | 0 | x | x
CC(=O)c1ccc(OCCCCN2CCCC2)cc1 | -6 | 2 | 19 | 0 | x | x
CCCCCCCCCCCCCCCC(=O)NCCO | 11 | 9.1*! | -9 | 0 | 0 | 11
O=C(COc1ccc(C(=O)N2CCN(CCc3ccccc3)CC2)cc1)C1CC1 | 3 | 5.1* | 15 | 0 | -1 | 7
O=C(NCCOc1ccccc1)c1ccnc(-c2csc3ccccc23)c1 | 6 | 4.9* | -16 | 0 | 1 | -2
Cc1cccc(NC(=O)Cn2nnc(-c3ccccc3Cl)n2)c1C | -17 | 0 | -4 | 0 | x | x
NS(=O)(=O)c1ccc(N/N=C/c2ccccc2Cl)c([N+](=O)[O-])c1 | 6 | 0 | 3 | 0 | x | x
COc1ccc(-n2nc3c(c2NC(=O)c2cccc(OC)c2)CSC3)cc1 | 12 | 6.1* | 0 | 0 | 0 | 6
CCOC(=O)N1CCN(C(=O)Cn2cc(NC(=O)Cc3ccccc3OC)cn2)CC1 | -1 | 9.1* | 2 | 0 | 1 | 21
CN1CCN(C2=CC(=[N+]3CCCC3)CC(C)(C)C2)CC1 | -5 | 1 | 10 | 0 | x | x
COCCCNCCn1cnc2c(N)ncnc21 | 3 | 7.2* | -7 | 0 | -1 | -2
O=C(c1nn2c(C(F)(F)F)cc(-c3ccco3)nc2c1Br)N1CCOCC1 | -9 | -1 | -2 | 0 | x | x
CC1=CC(C)(C)N2C(=O)C3(C(C#N)=C(N)OC4=C3C(=O)CC(C)(C)C4)c3c(C)c(C)cc1c32 (stereo not given) | -4 | 9.5* | 4 | 0 | 1 | 3
Cc1ccccc1NC(=O)c1cnn2ccccc12 | -56 | -3 | 11 | 1 | x | x
COc1ccccc1-c1csc(NC(=O)/C=C/c2ccccc2)n1 | -7 | 0 | 7 | 0 | x | x
C=CCNS(=O)(=O)c1cc(C(=O)Nc2cc(Cl)cc(Cl)c2)ccc1F | -16 | -2 | -9 | 0 | x | x
SMILES | TEAD-YAP block | GPR151 activ | MITF primary | FBW7 act | GPR151 conf act | GPR119 counter
COc1cc(OC)c(CN2CCc3nnc(C4CCCO4)n3CC2)c(OC)c1 (stereo not given) | -12 | 5.3* | -5 | 0 | 0 | 4
COCCCN1C(=O)/C(=C2/C(=O)N(Cc3ccccc3F)c3ccccc32)SC1=S | 2 | 0 | 1 | 0 | x | x
Cc1ccccc1NC(=O)CN1CCN(Cc2ccccc2)CC1 | -2 | 0 | 12 | 0 | x | x
N#C/C(=C/Nc1ccc(F)c([N+](=O)[O-])c1)c1nc(-c2ccccc2)cs1 | 7 | 3 | 11 | 0 | x | x
O=C1C(Cl)=C(Nc2ccc(Br)cc2)C(=O)c2ccccc21 | -5 | 0 | 4 | 0 | x | x
O=C(NCCCN1CCCC1=O)c1cccc(-c2ccc(C(=O)NC3CC3)cc2)c1 | -8 | 6.1* | 14 | 0 | 1 | -1
CCOc1ccc(C(=O)N2CCC(c3ncncc3-c3ccncc3)CC2)o1 | -9 | 18* | -3 | 0 | 1 | 11
Cn1c(Nc2nc(NCCO)c3ncn(-c4ccsc4)c3n2)nc2ccccc21 | 14 | -3 | 4 | 0 | x | x
O=C(Nc1ccc(-c2nc3ccccc3[nH]2)cc1)c1ccc(S(=O)(=O)N2CCCC2)cc1 | -10 | -1 | -7 | 0 | x | x
COc1cccc(C(=O)NNC(=O)C(=O)NC(C)C)c1 | 0 | 0 | 10 | 0 | x | x
CCOc1ccc(S(=O)(=O)Nc2ccc3oc(C)c(C(=O)OC)c3c2)cc1 | 63* | 8.9* | 19 | 0 | 0 | 16
Cn1cc(CC(=O)NCCN2CCN(Cc3ccccc3)CC2)c2ccccc21 | 4 | 5.2* | -13 | 0 | -1 | -9
CC(C)NC[C@H](O)COc1cccc2ccccc12 | 1 | 8.0*! | -18 | 0 | 2 | 5
CC(=O)Nc1ccc(Nc2nc3ccccc3nc2-n2nc(C)cc2C)cc1 | 7 | 0 | 5 | 0 | x | x
O=C1OC(c2ccc([N+](=O)[O-])cc2Cl)=N/C1=C\C=C\c1ccccc1 | -6 | 0 | -5 | 0 | x | x
Cc1noc(/C=C/c2cccs2)c1S(=O)(=O)N1CCCC(C(=O)N2CCCCC2)C1 (stereo not given) | -2 | 5.0* | 2 | 0 | 0 | 5
CC1CCN(S(=O)(=O)c2ccc(C(=O)Nc3nc(-c4ccncc4)cs3)cc2)CC1 | -10 | 4.9* | -9 | 0 | 0 | 10
CCc1c(C)sc(NC(=S)NCc2ccc(S(N)(=O)=O)cc2)c1C(=O)OC | -6 | 6.3* | 12 | 0 | -1 | -12
CCc1ccc(OC(=O)c2ccc(C(=O)Oc3ccc(CC)cc3)nc2)cc1 | 9 | 5.4* | -20 | 0 | 0 | -3
COC(=O)C1=C(C)NC(=O)NC1c1cc(OC)c(O)c([N+](=O)[O-])c1 (stereo not given) | -17 | 1 | 5 | 0 | x | x
CCNc1nc(Nc2ccc(NC(C)=O)cc2)c2ncn(-c3ccccc3)c2n1 | -8 | 1 | 20 | 0 | x | x
Cc1cnc(-c2ccc(C(=O)NC3CC3)cc2)nc1NCCCN1CCCC1=O | 4 | 5.2* | 11 | 0 | 1 | 5
COc1cccc2cc(-c3cc4cccc(OC)c4oc3=O)c(=O)oc12 | 11 | 1 | 4 | 0 | x | x
